This passage reports survival results from PubChem BioAssay AID463173 (ICCB-Longwood Screening Facility, Harvard Medical School, 2010).

Out of some 52,000 compounds screened, about 4,300 (8.3%) were called active. This excerpt belongs to a sample that is enriched for actives. A number with no mark means an inactive call. No stated cut-off is given here; in the data, active means survival mostly below about 52% (no sharp cut-off); inactive means mostly above about 56%.

The test system of this assay is DeltatarO mutant. Nature of the assay: S. aureus survival, RN4220 and DeltatarO strains – OD600, teichoic acid synthesis inhibitors, primary screen (AID 463173). The settings on record: S. aureus RN4220 wild type/DeltatarO growth, OD600, 18 h, stronger effect = lower value, screened at 18.75 µg/mL (by protocol).
Regarding `COc1cc(Cl)c(C)cc1NC(=O)c1cnc(N2CCCCC2)c2ccccc12`, the survival is 115%. The same measure for `CSc1ccc(CCNC(=O)C2CCCN(S(=O)(=O)N(C)c3ccc(F)cc3)C2)cc1` (stereo not drawn): 74%; for `CCN(C(=O)Cc1ccccc1OC)c1nnc(-c2ccncc2)s1`: 70%. Next, `CCC(Oc1ccc(F)cc1)C(=O)Nc1nc(-c2ccc(F)cc2)ns1` (stereo not drawn): -2% (active). The same measure for `CCOc1ccc(CCNC(=O)CCc2c(C)nc3c(-c4ccccc4)c(C)nn3c2C)cc1OCC`: 70%. On to `COC(=O)c1c(-c2ccc(Cl)cc2)noc1N1CCN(c2cccc(C)c2C)CC1`, for which the survival was 79%. Next, `COC(=O)c1cccnc1-n1c(=O)c2cccnc2n(CC(=O)Nc2c(C)cc(C)cc2C)c1=O`: 82%; `COc1ccc(/C=C/C(=O)Nc2sc(C)c(C)c2C(=O)O)cc1`: 60%; `CCCCC(=O)Oc1ccc2oc(-c3ccc(OC)cc3)cc(=O)c2c1`: 30% (active). Next, `Cc1c(CNCc2ccc(Cl)cc2)c(C(=O)O)c(C)n1Cc1ccc(F)cc1`: 77%.

Consider `CCC(C(=O)NC1CCCC1)N(C(=O)Cn1nnc(-c2ccc(C)cc2)n1)c1ccc2c(c1)OCCO2` (stereo not drawn), for which the survival is 90%. Next, `CCOc1ccc(C(=O)NCC(c2cccs2)S(=O)(=O)c2ccccc2)cc1` (stereo not drawn): 97%; `COc1ccc(N2CCN(C(=O)c3cc4sccc4n3Cc3ccccc3)CC2)cc1`: 92%; `CC(C)CCn1c(SCc2cccc(F)c2)nc2ccsc2c1=O`: 87%. Regarding `CC1CCCN(C(=O)c2cc3c(Cl)nc4ccccc4c3s2)C1` (stereo not drawn), the survival is -5% (active). Turning to `CCCCCCn1c(CNC(=O)c2ccccc2)nc2ccccc21`, the survival was 66%. Regarding `Cc1ccc(NC(=O)c2cc3c(Cl)nc4ccc(C)cc4c3s2)c(Cl)c1`, the survival was 68%. Turning to `C/C=N/NC(=O)CSc1nc2ccccc2s1`, the survival was 96%. The same measure for `Cn1c(=O)c2c(nc(NCc3ccccc3)n2Cc2ccccc2)n(C)c1=O`: 38% (active); for `CCN(CC)S(=O)(=O)c1ccc2c(c1)c(=O)c(C(=O)NCc1ccccc1Cl)cn2C`: 61%. The same measure for `Cc1ncc(CO)c2c1Oc1nc(-c3ccccc3Cl)nc(SCc3ccccc3F)c1C2`: 72%. Next, `Cc1ccc(NC(=O)c2cc(-c3cccs3)on2)cc1C`: 45% (active); `Cc1ccccc1C(=O)N(Cc1nc(-c2ccc(Cl)cc2)no1)C(C)C`: 78%; `COc1ccc(NC(=O)c2ccc(COc3ccccc3OC)o2)cc1OC`: 61%.

As to `COc1ccc2oc(=O)c(C(=O)NCCc3c(C)[nH]c4ccc(F)cc34)cc2c1`, the survival was 46%. For `CCCCOc1cccc(C(=O)Nc2sc3c(c2C(=O)OCC)CCCC3)c1`, the survival is 53%. The same measure for `Cc1cccc(-c2nc(C)c(CCNC(=O)C(=O)Nc3ccccc3C#N)s2)c1`: 85%; for `Cc1cccc2c1-c1sc(C(=O)N(C)c3cccc(Cl)c3)cc1CO2`: 0% (active). As to `O=C(NCc1ccccc1Cl)C1CCCN(S(=O)(=O)c2cccc3nsnc23)C1` (stereo not drawn), the survival was 91%. Next, `O=C(NCCc1nc2ccccc2n1Cc1ccc(Cl)cc1)c1ccccc1`: 72%; `CC1CCC(NC(=O)c2ccc3c(c2)N(Cc2cccc(Cl)c2)C(=O)c2ccccc2S3(=O)=O)CC1` (stereo not drawn): 74%. Next, `COc1ccc(-c2cc(C(=O)Oc3ccc(Cl)cc3)c3ccccc3n2)cc1`: 49% (active); `Cc1cc(C)c2oc(C(=O)Nc3ccc(S(=O)(=O)N4CCCCC4)cc3)cc(=O)c2c1`: 45% (active). Next, `CCn1nnc2cc(C(=O)Nc3ccc(OC)cc3)ccc21`: 102%; `Cc1ccc(CNC(=O)c2c(-c3cccc(Br)c3)noc2C)o1`: 87%; `Cc1ccc(NC2=CC(c3ccccc3F)N(c3ccc(C)cc3)C2=O)cc1` (stereo not drawn): 49%.

In the case of `CCOc1ccc(S(=O)(=O)N(CC(=O)N2CCCCC2)c2ccccc2)cc1`, the survival was 60%. For `Cc1ccccc1N1CC(c2nc3ccccc3n2CCC2CCCCC2)CC1=O` (stereo not drawn), the survival was 16% (active).

For `COc1ccc2c(c1)CC(C(=O)NCCN1CCN(c3ccccc3F)CC1)CO2` (stereo not drawn), the survival was 47% (active). The same measure for `COc1ccc(-c2cc(C(F)(F)F)n3nc(C(=O)NCC45CC6CC(CC(C6)C4)C5)cc3n2)cc1OC`: 137%; for `O=C(/C=C\c1ccc2c(c1)OCO2)NC1CC(=O)N(c2ccccc2)C1` (stereo not drawn): 134%. The same measure for `Cc1ccc(OC(C)C(=O)N2CCN(CCc3ccncc3)CC2)cc1C` (stereo not drawn): 52%; for `CC(C)(Oc1ccc(Cl)cc1)C(=O)Nc1ccc(-c2nc3ncccc3o2)cc1`: 52%. The same measure for `Cc1cc(C)cc(Nc2cc(C(=O)NCCCN(Cc3ccccc3)C(C)C)c3ccccc3n2)c1`: -4% (active); for `COc1ccc(-c2c(C)nn3c(C(F)(F)F)cc(-c4ccccc4)nc23)cc1OC`: 57%.

Regarding `CN(C(=S)SCC1=CCS(=O)(=O)C1)C1CCS(=O)(=O)C1` (stereo not drawn), the survival is 94%. Next, `COc1ccc(CNC2CCCC2)cc1`: 79%; `COc1cccc(C(=O)Nc2ccc(-c3nc4ccccc4s3)cc2Cl)c1`: 72%; `CCc1cc(=O)oc2c(C)c3c(cc12)CN(CCc1ccccc1OC)CO3`: 51%. As for `CCOC(=O)c1ccc(N2C(=O)c3n[nH]c(C)c3C2c2ccc(OCC)cc2)cc1` (stereo not drawn), the survival was 52%.

Regarding `CCOc1ccc(NC(=O)c2cnn(-c3ccccc3)c2-n2cccc2)cc1`, the survival was 71%. On to `Cc1ccc2[nH]c(=O)c3cc(C(=O)N(CCCOC(C)C)Cc4ccco4)sc3c2c1`, for which the survival is 56% (active).

As to `Cc1cc(F)ccc1Nc1nc2ccccc2n2nnnc12`, the survival is 111%. Next, `Cc1noc(C)c1S(=O)(=O)Nc1ccc(C(=O)Nc2ccc(C(C)C)cc2)cc1`: 52% (active); `COc1ccc(Cl)cc1C(=O)CSc1nnnn1C1CCCCC1`: 93%; `Cn1c(=O)c2[nH]c(=S)[nH]c2n(C)c1=O`: 103%.

As for `CC(C)N(C(=O)Cn1cc(S(=O)(=O)Cc2ccc(C(F)(F)F)cc2)c2ccccc21)C(C)C`, the survival is 54%. The same measure for `COc1ccccc1-c1noc(-c2ccc(NCc3ccco3)c([N+](=O)[O-])c2)n1`: 97%; for `COc1ccc2c(c1)c1c(c(=O)n(-c3cc(Cl)ccc3C)c(=O)n1CC(=O)N1CCCC1)n2C`: 83%; for `CCOC(=O)c1c(NC(=O)c2ccc(F)cc2)sc2c1CCC(CC)C2` (stereo not drawn): 9% (active). The same measure for `Cn1c(=O)c2cc(C(=O)N3CCN(c4cccc(C(F)(F)F)c4)CC3)sc2c2ccccc21`: 92%; for `CC(C)C(=O)Nc1ccc(NC(=O)c2ccccc2)nc1`: 87%; for `Cc1ccc(C(c2sc3nc(-c4ccco4)nn3c2O)N2CCCCC2)cc1` (stereo not drawn): 93%. `Cc1ccc(CCNc2nc3c(S(=O)(=O)c4ccc(C)cc4)nnn3c3ccsc23)cc1`: the survival was 108%.

As for `CCOC(=O)Cn1c(=O)oc2cc(S(=O)(=O)NCc3ccc(F)cc3)ccc21`, the survival is 72%.

Take `Cc1ccc(C2c3c(-c4ccccc4O)n[nH]c3C(=O)N2CCc2ccccc2)cc1` (stereo not drawn): the survival was 32% (active).

As for `CC1CCN(c2nc(-c3ccc(Br)cc3)nc3ccccc23)CC1`, the survival is 82%. Next, `CCOC(=O)c1ccc(N2C(=O)c3[nH]nc(-c4ccccc4)c3C2c2cccs2)cc1` (stereo not drawn): 123%; `Cc1cc2oc(C(=O)Nc3sc4c(c3C(=O)NCc3ccco3)CCC4)cc(=O)c2cc1C`: 38% (active). With `COc1ccc(-c2[nH]c(-c3ccc(F)cc3)nc2SCC(=O)Nc2ccc(OC)c(OC)c2)cc1`, the survival was 53%. `COc1cccc(C(=O)N(Cc2nc(-c3ccc(Cl)cc3)no2)C(C)C)c1OC`: the survival is 66%. Next, `COC(=O)C1=C(C)NC2=C(C(=O)c3ccccc32)C1c1cc2c(cc1Cl)OCO2` (stereo not drawn): 82%; `CCCCn1c(SCC(=O)Nc2ccc(OCC)cc2)nc2ccsc2c1=O`: 130%. Next, `COCCn1ccc2c(OCC(=O)Nc3cccc(OC)c3)cccc2c1=O`: 92%; `CCC(C)Sc1oc(-c2ccco2)nc1S(=O)(=O)c1ccc(C)cc1` (stereo not drawn): 18% (active). The same measure for `Cc1ccc(N2CCN(S(=O)(=O)c3nnc(NC(=O)c4cccc(F)c4)s3)CC2)cc1`: 57%; for `COC(=O)CSc1nnc(COc2cccc3ccccc23)o1`: 46% (active). As for `CCOC(=O)c1ccc(NC(=O)CN(Cc2ccc(C)cc2)S(=O)(=O)c2ccc(C)cc2)cc1`, the survival is 58%. The same measure for `COc1cccc(/C=C/c2nc(C#N)c(NCCc3ccccc3)o2)c1`: 90%; for `COc1ccc(S(=O)(=O)n2nc(-c3ccco3)nc2NCc2ccc(OC)c(OC)c2)cc1`: 55%; for `N#Cc1ccc(-c2cccs2)nc1SCC(=O)Nc1cccc(C(F)(F)F)c1`: 48%.

Regarding `COc1ccccc1Cc1nc2ccccc2nc1SCC(=O)N(C)c1ccc(F)cc1`, the survival was 83%. Next, `Cc1ccccc1Cn1c(C(=O)O)c(CNCc2cccc(F)c2)c2ccccc21`: 52% (active); `COc1ccccc1CNc1ncnc2c1nc1n2CCCC1`: 80%; `Cc1ccc(Cc2nc3ccccc3nc2SCC(=O)NCCc2ccccc2)cc1`: 67%. The same measure for `COc1ccc(NC(=O)CCn2c(=O)c3cccn3c3cccnc32)c(OC)c1`: 103%; for `CCc1ccc(-c2nn(CC(=O)NC3CCCCC3)c3c2cnc2ccc(OC)cc23)cc1`: 98%; for `CCOC(=O)c1c(Oc2ccc(C(C)=O)cc2)nnc(-c2ccccc2)c1-c1ccccc1`: 67%.
